High-throughput results (PubChem)
In the library only some 2.3% were active in any assay of this set; here they are far more common.
Pol beta inh: qHTS Assay for Inhibitors of DNA Polymerase Beta; P06746; Pol beta primer extension/strand displacement, fluorescence kinetic; Potency, µM (series often up to 114 µM), actives largely listed as inhibitors; 340,000 compounds, 1.3% hits; AID 485314, 2010
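Homogeneous kinetic assay of primer extension and strand displacement by 10 nM Pol beta, preincubated 15 min at room temperature with compound before 50 nM substrate (final) was added. Read at 0 and 10 min; four-parameter Hill fit.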
Pol kappa inh-1: qHTS for Inhibitors of Polymerase Kappa | DNA polymerase kappa (Homo sapiens), Q9UBT6 | purified Pol kappa, fluorescent DNA synthesis assay, 10 min | Potency, µM (titrated, usually from 107 µM), most hits filed as inhibitors | 400,000 compounds, 0.53% hits
Target sequence (Q9UBT6 whole entry, looked up): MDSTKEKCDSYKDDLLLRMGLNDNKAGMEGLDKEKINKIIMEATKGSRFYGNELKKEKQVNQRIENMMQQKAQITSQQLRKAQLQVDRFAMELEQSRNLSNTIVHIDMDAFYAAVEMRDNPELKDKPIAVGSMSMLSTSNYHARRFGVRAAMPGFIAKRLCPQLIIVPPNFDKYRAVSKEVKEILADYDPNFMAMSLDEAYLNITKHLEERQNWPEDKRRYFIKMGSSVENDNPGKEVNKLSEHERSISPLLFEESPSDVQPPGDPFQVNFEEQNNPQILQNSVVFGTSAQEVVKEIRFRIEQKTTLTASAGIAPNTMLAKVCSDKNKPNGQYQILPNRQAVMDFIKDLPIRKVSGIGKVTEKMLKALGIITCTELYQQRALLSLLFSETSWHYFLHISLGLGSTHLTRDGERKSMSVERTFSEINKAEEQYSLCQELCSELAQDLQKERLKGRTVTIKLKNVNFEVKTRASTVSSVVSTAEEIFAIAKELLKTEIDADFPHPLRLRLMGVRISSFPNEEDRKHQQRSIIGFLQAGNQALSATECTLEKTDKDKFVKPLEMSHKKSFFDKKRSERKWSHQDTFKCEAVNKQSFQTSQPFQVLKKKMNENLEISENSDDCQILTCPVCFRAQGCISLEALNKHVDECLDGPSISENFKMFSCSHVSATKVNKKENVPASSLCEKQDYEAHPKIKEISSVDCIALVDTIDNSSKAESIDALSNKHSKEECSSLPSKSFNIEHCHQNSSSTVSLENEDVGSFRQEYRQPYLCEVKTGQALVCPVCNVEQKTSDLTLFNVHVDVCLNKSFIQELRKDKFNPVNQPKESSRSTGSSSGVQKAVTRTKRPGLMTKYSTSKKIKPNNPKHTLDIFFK
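Readout: fluorescence, taken kinetically at 0 and 10 min. Conditions: 10 nM Pol kappa, 15 min RT compound preincubation, 50 nM substrate final. Controls: enzyme-free buffer wells.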
Pol eta inh-1: qHTS for Inhibitors of Polymerase Eta; recombinant Pol eta, fluorescent DNA replication assay; 390,000 compounds, 1.2% hits; DNA polymerase eta (Homo sapiens), Q9Y253; Potency, µM (series often up to 114 µM), hits mostly inhibitors
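Fluorescent replication assay: 50 nM final substrate added after a 15 min room-temperature compound preincubation with 10 nM enzyme. Signal taken at 0 min and again at 10 min.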
WRN inhibitor: qHTS for Inhibitors of WRN Helicase; Bifunctional 3'-5' exonuclease/ATP-dependent helicase WRN (Homo sapiens), Q14191; WRN helicase unwinding, fluorescent forked duplex, kinetic; Potency, µM (series often up to 114 µM), usual class: inhibitors; 360,000 compounds, 0.46% hits; note: nearly all actives have a fitted effect of over 55% in size
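WRN at 20 nM final preincubated with compound 15 min at room temperature; reaction started with 100 nM fluorophore/quencher forked duplex oligonucleotide and 2 mM ATP final. Unwinding followed kinetically by red fluorescence (ex 525, em 598 nm).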
Pol iota inh: qHTS for Inhibitors of Polymerase Iota. 390,000 compounds, 1% hits. Potency, µM (titrated, usually from 115 µM), actives largely listed as inhibitors. AID 588590, 2011. Pol iota fluorescent replication assay, 10 min. DNA polymerase iota (Homo sapiens), Q9UNA4
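Pol iota at 10 nM preincubated 15 min with compounds at room temperature; reaction started with fluorescent substrate, 50 nM final. Fluorescence read kinetically at 0 and 10 min; buffer-only wells as negative control.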
GALK confirm: Confirmation Assay for Inhibitors of Human Galactokinase (GALK); shares compounds with Pol eta inh-1; purified GALK, Kinase-Glo ATP depletion luminescence; Potency, µM (highest dose often 115 µM), actives largely listed as inhibitors; 150 compounds, 70% hits
GALK redox cs: Confirmatory Assay for Inhibitors of Human Galactokinase (GALK): Phenol-HRP redox assay counterscreen; shares compounds with Pol eta inh-1; Phenol red-HRP H2O2 redox cycling, absorbance 600 nm; AID 2035, 2009; 150 compounds, 40% hits; Potency, µM (series often up to 115 µM), hits mostly inhibitors
HEK293 tox: Secondary Assay for Inhibitors of Human Galactokinase (GALK): HEK-293 Cell Viability Assay | shares compounds with Pol eta inh-1 | HEK-293 viability, ATP luminescence (CellTiter-Glo), 24/48 h | Potency, µM (doses to about 46.1 µM), actives largely listed as inhibitors | 170 compounds, 10% hits | AID 2547, 2010
Pol kappa inh-2: qHTS for Inhibitors of Polymerase Kappa: Confirmatory Assay for Cherry-picked Compounds. shares compounds with Pol eta inh-1. purified Pol-kappa, fluorescent strand-displacement substrate. Potency, µM, most hits filed as inhibitors. 920 compounds, 76% hits. AID 720501, 2013
Pol eta inh-2: qHTS for Inhibitors of Polymerase Eta: Confirmatory Assay for Cherry-picked Compounds. shares compounds with Pol eta inh-1. Pol eta primer extension, TAMRA/BHQ fluorescence, 10 min. Potency, µM, hits mostly inhibitors. 2,600 compounds, 64% hits. AID 720502, 2013
Hits are given with their value; i = inactive; ? = inconclusive; nt = no result given; ! = a repeat was not active; [ ] = another dose, or the depositor's remark. Calls come from the whole dose curve; as a rule, active = well fitted curve in the direction sought with a large enough effect; inconclusive = small, poorly fitted or top-dose-only effect, or another doubt; inactive = no such curve, though single readings can be large; an effect the other way counts as inactive or inconclusive.

SMILES	Pol beta inh	Pol kappa inh-1	Pol eta inh-1	WRN inhibitor	Pol iota inh	Pol eta inh-2	others
Cc1ccc(S(=O)(=O)c2nnn3c2nc(NC2CCCCC2)c2sccc23)cc1	i	i	i	nt	i	nt
O=C(CCOc1ccccc1)NO	nt	i	nt	nt	i	nt
O=C(Nc1ccc(S(=O)(=O)Nc2nccs2)cc1)c1ccc(=O)[nH]c1	50µM	?	20µM	?	?	43	Pol kappa inh-2=67
COc1ccc(Br)cc1[C@@H]1Nc2ccc(C(=O)O)cc2[C@@H]2C=CC[C@@H]21	i	35µM	79µM	nt	25µM	30
CC(=O)N=c1c(C#N)cc2c(=O)n3cccc(C)c3nc2n1Cc1ccco1	?	i	32µM	i	40µM	?
CCc1nn2c(=O)cc(COC(=O)c3ccc(NC(=O)c4cccs4)cc3)nc2s1	i	i	i	nt	i	nt
COc1ccc(S(=O)(=O)CC(=O)c2cc3cc(Br)ccc3oc2=O)cc1	10µM	?	28.2µM	?	12.6µM	?
O=c1[nH]c(Nc2ccccc2)cc2ccccc12	i	i	?	i	11.2µM	nt	GALK confirm=42.1µM;GALK redox cs=21.1µM;HEK293 tox=i
COc1cccc(C2N=C(Nc3nc4ccccc4o3)NC3=C2C(=O)CC(C)(C)C3)c1 (centres undefined)	nt	nt	nt	nt	nt	nt	HEK293 tox=i
O=C(CNC(=O)C1CCCCC1)OCC(=O)c1ccccc1	nt	i	nt	nt	i	nt
O=C(NN1C(=O)C2CC=C(Cl)CC2C1=O)c1ccncc1 (centres undefined)	3.16µM	50.1µM	10µM	?	39.8µM	60.1
CCOc1ccc(C(NC(=O)CC)c2c(O)ccc3ccccc23)cc1 (centres undefined)	i	i	i	i	i	nt
Cc1ccc(-c2ccc(/C=N/N=C3/NC(=O)C(CC(=O)O)S3)o2)c([N+](=O)[O-])c1 (centres undefined)	i	i	?	i	i	nt
CC1CCN(C(=O)COC(=O)c2ccc([N+](=O)[O-])o2)CC1	nt	i	50µM	i[11.6 µM]	50µM	?
COc1ccc2occ(CC(=O)Nc3ccc(S(=O)(=O)Nc4nccc(C)n4)cc3)c2c1	?	?	79µM	nt	?	?	Pol kappa inh-2=47
CC(C)c1cnc2c(c1SCc1ccc([N+](=O)[O-])cc1)c(=O)n(C)c(=O)n2C	i	i	i	nt	i	nt
O=S(=O)(c1ccc2c(Cl)cccc2c1)N1CCN(c2nc(-c3cccs3)nc3ccccc23)CC1	nt	i	nt	nt	i	nt
Oc1ccc(NCc2ccc(OCc3ccccc3)cc2)cc1	i	?	79µM!	i[11.6 µM]	10µM	?
Cc1nnc(NS(=O)(=O)c2ccc(N=Nc3ccc(N)nc3N)cc2)s1	nt	79.4µM	20µM	?	15.8µM	47.8
COc1ccc(NC(=O)c2c(NCc3cccs3)sc3c2CCCCC3)cc1	i	i	i	nt	i	nt
COc1cccc(-n2cc(C(=O)Oc3cccc(C(F)(F)F)c3)c3ccccc3c2=O)c1	i	i	i	nt	i	nt
CCC(C)(C)c1ccc(CC(C)CN2C[C@@H](C)O[C@@H](C)C2)cc1 (some centres undefined)	nt	i[19.4 µM]	nt	nt	nt	nt
COc1ccc(-n2c(SCC(=O)NCc3ccc(Cl)cc3)nc3ccsc3c2=O)cc1	i	i	i	nt	i	nt
Cc1nn(Cc2noc(C(=O)NCC3CCCO3)n2)c(C)c1Br (centres undefined)	i	i	i	i	i	nt	GALK confirm=i;GALK redox cs=i;HEK293 tox=i
Cc1nc(Nc2nc3ccccc3o2)nc2c1C(=O)CC(C)(C)C2	nt	nt	nt	nt	nt	nt	HEK293 tox=i
SMILES	Pol beta inh	Pol kappa inh-1	Pol eta inh-1	WRN inhibitor	Pol iota inh	Pol eta inh-2	others
N#Cc1cc(C(=O)c2ccccc2O)cn(-c2nccs2)c1=O	20µM	i	16µM	i[11.6 µM]	i	67
COc1ccc2c(c1OC)C(=O)N1C2SC[C@H]1C(=O)NCCC(C)C (some centres undefined)	i	i	i	i	?	nt
CN(C)c1ccc(/C=C2\C(=O)/C(=C\c3ccc(N(C)C)cc3)c3ccccc32)cc1	nt	i	nt	nt	i	nt
C=CCOc1ccc(Br)cc1/C=C1/SC(=Nc2ccc(C(=O)O)cc2)NC1=O	?	i	20µM	i[11.6 µM]	?	85
CCOC(=O)c1c(C)[nH]c(C)c1S(=O)(=O)N1CCC(C(=O)Nc2ccccc2CC)CC1	i	i	i	nt	i	nt
COc1cc(O)c(C=NN2C(=O)CSC2=S)c(OC)c1	nt	nt	i	i	nt	nt
Cc1nn(-c2ccccc2)c2nc(C3CC3)cc(C(=O)Nc3cccc(F)c3)c12	i	i	i	nt	i	nt
CCOc1ccc(C(=O)Nc2cc(NC(=O)c3ccc(OCC)c(Cl)c3)cc(C(=O)O)c2)cc1Cl	18µM	i	32µM	i[11.6 µM]	?	nt	Pol kappa inh-2=21
CC(C)(C)c1cc(CCC(=O)NCCc2ccccn2)cc(C(C)(C)C)c1O	i	i	i	i	i	nt
O=[N+]([O-])c1ccc2c([N+](=O)[O-])ccc3c2c1CC3	nt	nt	14.1µM	i[11.6 µM]	nt	75.7
O=C(CN1C(=O)N/C(=C\c2cccn2-c2cccc(C(=O)O)c2)C1=O)Nc1cccc(Cl)c1	nt	nt	nt	nt	nt	nt	Pol kappa inh-2=?
CCOC(=O)c1sc(N=NC2=C(O)CCCC2=O)c(C(=O)OCC)c1C	8.9µM	?	79µM	?	?	67
Cc1ccc(-c2cc(-c3ccccc3)nc(N)c2C#N)o1	i	i	i	i	i	nt
COc1ccc(NC(=O)CN2C(=O)NC3(CCCC3)C2=O)cc1OC	i	i	i	i[11.6 µM]	?	?
Cc1ccc(C)c(Cn2c3ccccc3c3cnn(CC(=O)NC4CCC(C)CC4)c(=O)c32)c1 (centres undefined)	i	i	i	nt	?	nt
CON=C(C(=O)NC1C(=O)N2C(C(=O)O)=C(CSc3nc(=O)c(=O)[nH]n3C)CSC12)c1csc(N)n1 (centres undefined)	nt	40µM	32µM	i	?	30	Pol kappa inh-2=21
N#Cc1cc(C(=O)c2cc(F)ccc2O)cn(-c2nccs2)c1=O	18µM	?	28µM	?	?	?
COC(=O)c1ccc(CSc2ccc3nnc(-c4ccc(F)cc4)n3n2)o1	i	i	i	i	i	nt
